BRCA1 expr act = increases BRCA1 expression; 380,000 compounds, 1.1% hits; AID 624202; Potency, µM (top dose mostly 46.1 µM), for inactives: top-dose activation, hits mostly activators; MCF7-BRCA1-FFLuc reporter, luminescence, 48 h; response scale: scaled: vehicle 0%, 10 µM genistein 100%; further: potency means the concentration at half of the fitted maximal effect; nearly all actives have a fitted effect of over 80% in size
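Cells: MCF7-BRCA1-FFLuc, 2000/well. Exposure: 48 h, 37 °C, 5% CO2. Read: luminescence, 15 min post-substrate. Controls: genistein 10 microM (maximal activation), DMSO (neutral).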
IL2 activator = activates IL-2 in a cell-based reporter assay; AID 652025; 360,000 compounds, 0.065% hits; IL-2 activation reporter assay, cell-based qHTS; stimulated with anti-CD3/CD4/CD28 beads; in transgenic mouse T cells; activation, % (series mostly up to about 46 µM); in the data active means activation above about 50%; inconclusive means mostly about 30% to 49%; further: 0% is about no effect
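Unstimulated transgenic mouse T cells; 60-min compound exposure; bead-based TCR/CD4/CD28 stimulation; 18 h culture, 37 degrees C; dual fluorescence (EGFP, DsRed) plate cytometry.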
Giardia killer = kills Giardia lamblia. Giardia lamblia trophozoite viability. activity change, % at 7.66 µM, hits read low. 340,000 compounds, 0.15% hits. AID 540267; in the data active means activity change below about -80%; inconclusive means between about -30% and that limit;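 further: parasites exposed to compound for two days anaerobically before the ATP read; on the % scale 0 is the no-effect control and ±100 the full control effect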
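Trophozoites 100 cells/well + cpd; 48 hrs, 37 deg C, anaerobic. ATPLite 1-Step added, 15-30 min RT, luminescence read (ATP-based viability).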
mIDH1 inhibitor = blocks human mutant IDH1 R132H enzyme. 390,000 compounds, 0.093% hits. O75874. Potency, µM (highest dose often 76.6 µM), inactives show at the highest dose activity change, negative = inhibition, actives largely listed as inhibitors. IDH1-R132H enzyme, NADPH consumption, diaphorase/resazurin fluorescence; further: potency means the concentration at half of the fitted maximal effect; on the % scale 0 is the no-effect control and ±100 the full control effect; nearly all actives have a fitted effect of over 65% in size
Target sequence (O75874 whole entry R132H, stated change not applied): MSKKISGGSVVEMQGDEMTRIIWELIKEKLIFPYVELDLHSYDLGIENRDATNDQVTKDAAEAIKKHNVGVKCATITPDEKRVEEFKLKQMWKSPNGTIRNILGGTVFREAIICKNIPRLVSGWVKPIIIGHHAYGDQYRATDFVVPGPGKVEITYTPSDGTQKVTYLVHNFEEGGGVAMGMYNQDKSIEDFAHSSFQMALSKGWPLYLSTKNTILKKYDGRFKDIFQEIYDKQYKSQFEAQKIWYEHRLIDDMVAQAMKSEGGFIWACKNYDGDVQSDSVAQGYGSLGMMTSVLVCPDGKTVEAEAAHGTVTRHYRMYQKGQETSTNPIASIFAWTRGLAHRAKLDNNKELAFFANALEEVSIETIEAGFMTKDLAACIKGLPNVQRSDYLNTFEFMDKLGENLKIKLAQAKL
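IDH1-R132H (0.5 ug/mL dispensed) in pH 7.5 Tris buffer was preincubated 30 min with compound, then given a substrate mix of 0.016 mM NADPH and 2 mM alpha-KG for 80 min at room temperature; remaining NADPH was read by diaphorase/resazurin fluorescence.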
TrxR1 substrate = rat thioredoxin reductase 1 substrate activity; O89049; purified TrxR1 substrate turnover, NADPH consumption readout; Potency, µM (highest dose often 114 µM), for the others: at the top dose activity change, negative = substrate turnover; 390,000 compounds, 0.01% hits; AID 588456; further: potency means the concentration at half of the fitted maximal effect; on the % scale 0 is the no-effect control and ±100 the full control effect; nearly all actives have a fitted effect of over 50% in size
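Rat TrxR1, dispensed at 90 nM, was prereduced with 400 uM NADPH (final) for 5 min at ~22 deg C, then incubated with compound 15 min before 400 uM selenite. A first-read NADPH fluorescence drop versus no-compound background flagged substrates.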
rTrxR1 inhibitor = rat TrxR1 inhibition. O89049. recombinant rTrxR1, NADPH fluorescence consumption, selenite substrate. Potency, µM (series often up to 114 µM), without a hit: at the top dose activity change, negative = inhibition, usual class: inhibitors. 390,000 compounds, 1% hits. AID 588453; further: potency means the concentration at half of the fitted maximal effect; on the % scale 0 is the no-effect control and ±100 the full control effect; nearly all actives have a fitted effect of over 65% in size
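Rat TrxR1 (90 nM in the dispensed reagent) was pre-reduced with 400 uM NADPH for 5 min at room temperature, then incubated with compound for 15 min. After 400 uM selenite was added, NADPH fluorescence (Ex 340/Em 450 nm) was followed for 8 min.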
Resorufin autofl = counter-screen for mutant IDH1 inhibitors: fluorescence interference | AID 623980 | Resorufin detection reagent fluorescence interference, cell-free | 750 tested, under 10 active | shares compounds with mIDH1 inhibitor | inhibition of signal, % at 51.2 µM;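 further: 0% = wells with normal resorufin and full inhibition = wells lacking resorufin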
IDH1 WT = inhibits human wild-type IDH1, mutant selectivity check; WT IDH1 enzyme, NADPH diaphorase/resazurin fluorescence; AID 623995; Potency, µM (titrated, usually from 115 µM), for inactives: at the top dose activity change, negative = inhibition, actives largely listed as inhibitors; shares compounds with mIDH1 inhibitor; 750 compounds, 9% hits;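 further: potency means the concentration at half of the fitted maximal effect; 0% = full WT IDH1 enzyme control and full inhibition = no enzyme wells; nearly all actives have a fitted effect of over 55% in size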
Target sequence (O75874 whole entry, looked up): as the sequence (O75874 whole entry R132H, stated change not applied) above, with H132R counted along it
mIDH1 confirm = inhibits human mutant IDH1 enzyme in cherrypick confirmation; shares compounds with mIDH1 inhibitor; IDH1 R132H enzyme, NADPH diaphorase/resazurin fluorescence; Potency, µM (series often up to 76.6 µM), for inactives: top-dose activity change, negative = inhibition, most hits filed as inhibitors; 750 compounds, 83% hits; further: potency means the concentration at half of the fitted maximal effect; nearly all actives have a fitted effect of over 50% in size
* = called active by the depositor; ? = inconclusive; . = no result shown; [ ] = dose if it differs, or a comment. Most compounds without a hit are left out; they make up all but 2.2% or so of the library. Unless noted, the call rests on the fitted dose curve; in most records, active means well fitted curve in the direction sought with a large enough effect; inconclusive means small, poorly fitted or top-dose-only effect, or another doubt; inactive means no such curve, though single readings can be large; an effect the other way counts as inactive or inconclusive.

SMILES | BRCA1 expr act | IL2 activator | Giardia killer | mIDH1 inhibitor | TrxR1 substrate | rTrxR1 inhibitor | Resorufin autofl | IDH1 WT | mIDH1 confirm
CCCC(=O)Oc1ccc2c(C)cc(=O)oc2c1 | 12% | 6 | -3 | 6% | 73% | ? | . | . | .
COc1cccc(Nc2nc3c(S(=O)(=O)c4cc(C)ccc4C)nnn3c3ccsc23)c1 | . | . | . | ? | 20% | 13% | 1 | 0% | ?
COc1cccc(C(O)c2nc(-c3cccc(C#N)c3)cs2)c1 (configuration not stated) | -3% | 1 | . | . | . | . | . | . | .
CC(C)c1ccc(C2c3c(-c4ccccc4O)n[nH]c3C(=O)N2Cc2ccncc2)cc1 (configuration not stated) | . | . | . | 16µM* | -1% | 24% | -14 | -4% | 22µM*
CC1CCCCC1NC(=O)c1cn(C)c2ccc(S(=O)(=O)N3CCCC3)cc2c1=O (configuration not stated) | -28% | 0 | 3 | ? | -2% | 0% | 4 | -4% | 22µM*
CCCCn1c(-c2ccc(C)cc2)c(C)n2c3c(=O)n(C)c(=O)n(C)c3nc12 | . | . | . | ? | -11%[57.1 µM] | -18%[57.1 µM] | -8 | -16% | 11µM*
CN(C)c1cccc(C(=O)N/N=C/c2ccoc2)c1 | 73% | -1 | 10 | 4% | 6%[57.1 µM] | 7%[57.1 µM] | . | . | .
NC(=O)CSc1nc2c(c(=O)n1-c1ccccc1)C1(CCCCC1)Cc1ccccc1-2 | 0% | 0 | 1 | 52µM* | -1% | 15% | -2 | 0% | 25µM*
O=C1CCSC2(C(=O)N(Cc3ccc(F)cc3)c3ccccc32)N1c1ccc(Cl)cc1 (configuration not stated) | . | . | . | ? | 3% | 30% | -8 | -15% | 20µM*
CC1CN(C(=O)Nc2ccc(C(=O)NCCc3ccccc3)cc2)c2ccccc2S1 (configuration not stated) | . | . | . | 0% | -7% | -7% | . | . | .
COc1ccc(S(=O)(=O)N=Nc2c(O)[nH]c3ccccc23)cc1 | -6% | -5 | -8 | 52µM* | -8% | -17% | -1 | 143% | ?
O=C(Nc1ccc2c(c1)CCC2)c1cccc(F)c1 | ? | -3 | ? | 5% | -16% | -16% | . | . | .
COc1cccc(C(=O)COc2ccc3c(C)c(Cc4ccccc4)c(=O)oc3c2)c1 | 8% | -5 | -3 | 2% | 7%[57.1 µM] | 14%[57.1 µM] | . | . | .
COc1ccc(C(=O)Nn2c(C)nc3ccccc3c2=O)c(OC)c1 | -5% | 0 | 30 | 7% | 6% | 20% | . | . | .
Cc1nn(-c2ccccc2)c2c1C(c1ccc(O)c(O)c1)N1C(=N2)C(Nc2ccccc2)=Nc2ccccc21 (configuration not stated) | -17% | -3 | 11 | 29µM* | -5% | -5% | 1 | 5% | 40µM*
Cc1cc(NC(=O)CCC(=O)N(c2ccccc2C)C(C(=O)NC2CCCC2)c2ccccc2)no1 (configuration not stated) | -23% | 0 | 12 | ? | -2% | 5% | 2 | 10% | 25µM*
CC(C)C[C@H](NC(=O)c1[nH]cnc1C(=O)N[C@@H](Cc1ccccc1)C(=O)OC(C)(C)C)C(=O)OC(C)(C)C | -59% | -1 | -18 | 7% | -23% | -15% | . | . | .
CCCN1C(=O)c2[nH]nc(-c3cc(Cl)c(C)cc3O)c2C1c1ccc(O)c(OC)c1 (configuration not stated) | -52% | -2 | -7 | 26µM* | 2%[57.1 µM] | 21%[57.1 µM] | 11 | ? | 28µM*
CCOC(=O)c1c(-c2ccc(C)o2)csc1NC(=O)CN(C)CC(=O)Nc1ccc(C)cc1 | -27% | -3 | 7 | ? | 5% | ? | -1 | -9% | 14µM*
COc1ccc(/C=C/C(=O)N2CCC(c3nc4ccccc4o3)CC2)cc1OC | . | . | . | -4% | 1% | 12% | . | . | .
N#C/C(=C\c1ccccc1OCc1ccc(C(=O)O)cc1)C(=O)Nc1ccc(O)cc1 | 0% | 0 | 0 | ? | -2% | -17%[57.1 µM] | 0 | -26% | 40µM*
O=C(CCc1nc2cccnc2n1Cc1ccccc1)NCc1cccc(Cl)c1 | . | . | . | 19% | -16% | -17% | . | . | .
COC(=O)c1ccc(NC(=O)C(c2ccccc2)N2Cc3ccccc3C2=O)cc1 (configuration not stated) | . | . | . | ? | -10% | 11% | -4 | -1% | -6%
